Reference: PubChem BioAssay (NCATS)
Records with an inconclusive call do not appear. Active and inactive are the calls of the source. The call rests on the fitted dose curve; in most records, active means well fitted inhibition curve with a large enough effect; inconclusive means small, poorly fitted or top-dose-only effect; inactive means flat fitted curve, though single readings scatter.

How the values were obtained:
Test in all cases: Cytotoxic Profiling of Annotated Libraries Using Quantitative High-Throughput Screening (AID 1296008); further: nearly all actives have a fitted effect of over 60% in size
Settings in all cases: Five cell lines viability, CellTiter-Glo ATP luminescence, 48-72 h; max response: hits give low values
[1] = system: CRL-7250
Summary of the method: (§1)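 Cells exposed to compounds for 48 or 72 hr at 37 degrees Celsius. Viability read as ATP-coupled luminescence with CellTiter-Glo after 10 min at room temperature.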

[2] = system: HaCat
Summary of the method: as §1

[3] = system: KB-3-1
Summary of the method: as §1

[4] = system: NIH3T3
Summary of the method: as §1

Measured: max response
On the % scale 0 is the no-effect control and ±100 the full control effect.

CC1(C)CC[C@]23CO[C@@]4(CCC5[C@@]6(C)CC[C@H](O[C@@H]7OC[C@H](O[C@@H]8O[C@H](CO)[C@@H](O)[C@H](O)[C@H]8O[C@@H]8OC[C@@H](O)[C@H](O)[C@H]8O)[C@H](O)[C@H]7O)[C@@](C)(CO)C6CC[C@@]5(C)[C@]4(C)CC2=O)[C@@H]3C1 (stereo partly drawn)
inactive: [1] -12.4% | [2] 2.87% | [3] | [4] -14.1%

CCOC(=O)N1c2ccc(C(F)(F)F)cc2C(N(Cc2cc(C(F)(F)F)cc(C(F)(F)F)c2)C(=O)OC)CC1CC (stereo not drawn)
inactive: [1] -2.53% | [2] -2.39% | [3] -0.758% | [4] 3.11%

C[C@@H]1O[C@@H](O[C@H]2[C@H](OC(=O)[C@]34CCC(C)(C)C[C@H]3C3=CCC5[C@@]6(C)C[C@H](O)[C@H](O[C@@H]7O[C@H](C(=O)O)[C@@H](O)[C@H](O)[C@H]7O)[C@@](C)(CO)C6[C@H](O)C[C@@]5(C)[C@]3(C)C[C@H]4O)O[C@@H](CO)[C@@H]2O)[C@H](O)[C@H](O)[C@H]1O[C@@H]1OC[C@@H](O)[C@H](O[C@H]2OC[C@](O)(CO)[C@H]2O)[C@H]1O (stereo partly drawn)
inactive: [1] | [2] -2% | [3] -0.0365% | [4] -0.318%

CC/C(C)=C/C(=O)OC1C(OC2(C)CCC3C(C4C(C)CCC42)C3(C)C)OC(C)C(O)C1O (stereo not drawn)
inactive: [1] -1.32% | [2] -0.133% | [3] | [4] -0.0823%

COc1ccc(CCc2nc3cc(-c4c(C)noc4C)ccc3n2CC(C)N2CCOCC2)cc1Cl (stereo not drawn)
inactive: [1] -13.4% | [2] -1.2% | [3] 0.0649% | [4] -17.1%

C[C@@H]1O[C@@H](O[C@H]2[C@H](O[C@H]3CC[C@@]4(C)C(CC[C@]5(C)C4C=C[C@]46OC[C@@]7(CCC(C)(C)C[C@H]74)[C@@H](O[C@@H]4O[C@@H](C)[C@H](O)[C@@H](O)[C@H]4O)C[C@]65C)[C@]3(C)CO)O[C@H](CO)[C@@H](O)[C@@H]2O[C@@H]2O[C@H](CO)[C@@H](O)[C@H](O)[C@H]2O)[C@H](O)[C@H](O)[C@H]1O (stereo partly drawn)
inactive: [1] -7.16% | [2] -9.32% | [3] -1.23% | [4] -25.1%

N#Cc1ccc(COC[C@H]2O[C@@H](n3c(NCc4ccc(Cl)c(Cl)c4)nc4c(N)ncnc43)[C@H](O)[C@@H]2O)cc1
inactive: [1] | [2] -23% | [3] 2.86% | [4] -0.0303%
